A selection: hits, their analogues and other compounds. The true share with any hit is near 1.7%.
HTR5A inv ctr: counter-screen for OPRM1-OPRD1 inverse agonists: human HTR5A inverse agonism. P47898. HTR5A cell line, luminescence. inhibition, % at 9.3 µM. 0.083% of 340,000 active. AID 504634; in the data active = inhibition mostly above about 23%, no sharp cut-off; inactive = mostly below about 18%
Target sequence (P47898 whole entry, looked up): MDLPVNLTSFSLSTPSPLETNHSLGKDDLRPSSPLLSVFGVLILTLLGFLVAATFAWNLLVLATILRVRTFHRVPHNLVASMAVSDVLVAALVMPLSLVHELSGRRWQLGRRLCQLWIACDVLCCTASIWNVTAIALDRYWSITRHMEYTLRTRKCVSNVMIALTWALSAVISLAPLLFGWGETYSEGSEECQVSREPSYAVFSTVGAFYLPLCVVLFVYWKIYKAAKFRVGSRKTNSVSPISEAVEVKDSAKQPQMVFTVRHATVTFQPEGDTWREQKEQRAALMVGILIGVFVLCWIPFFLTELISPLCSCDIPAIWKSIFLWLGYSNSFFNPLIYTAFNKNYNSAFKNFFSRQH
HTR5A ag: counter-screen for OPRM1-OPRD1 agonists: human HTR5A agonism | P47898 | HTR5A agonist assay, luminescence, cell-based | activation, % at 9.3 µM | 0.61% of 340,000 active | AID 504692; in the data active = activation mostly above about 9.5%, no sharp cut-off; inactive = mostly below about 7.6%
beta cell repl: MIN6 beta-cell proliferation induction; 0.29% of 330,000 active; proliferation, % at 10 µM; MIN6 cells proliferation, ATPlite luminescence, 48 h; cells starved in 0.2% serum; 100% = growth in 10% serum;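 active = compounds whose signal lies at least 3.5 SD above the mean of all wells on their plate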
OPRM1-OPRD1 ag: OPRM1-OPRD1 heterodimerization agonism; P35372+P41143; cells, luminescence; activation, % at 9.3 µM; 0.3% of 340,000 active; AID 504326; in the data active = activation above about 18%
MOR-DOR inv ag: inverse agonists of human mu-delta opioid receptor heterodimerization; P35372+P41143; cell-based MOR-DOR heterodimer luminescence, inverse agonism; inhibition, % at 9.3 µM; 0.21% of 340,000 active; in the data active = inhibition above about 22%, passing the limit was not always enough
V-ATPase pH: yeast V-ATPase proton transport regulation by pHLuorin; S. cerevisiae, pHLuorin cytosolic pH fluorescence; response, % at 10 µM; 0.37% of 350,000 active; in the data active = response mostly above about 7.3%, no sharp cut-off; inactive = mostly below about 5.4%; also: actives read high
Of the large screens only hits and unclear results are named; the others gave an inactive call.

Cc1ccc(N(CC(=O)N/N=C/c2cc(C)n(-c3ccccc3)c2C)S(C)(=O)=O)c(C)c1	HTR5A ag 13.1
Cc1ccc(CN2CCN(c3cccc4[nH]ccc34)CC2)cc1	none
C#CCNC(=O)C1=C[C@H](C)C[C@H](OCc2ccc(CO)cc2)O1	none
Cc1cccc(OCC(=O)NCC(=O)N/N=C/c2ccccc2)c1	HTR5A ag 10.0
CC(C)CC(NC(=O)C(CO)NC(=O)C1CCC(=O)N1)C(N)=O (stereo not drawn)	none
COc1ccc(CCNc2oc(COc3ccc(Br)cc3)nc2C#N)cc1OC	V-ATPase pH 10.0
CN1CCN(C2=C(Cl)C(=O)C(c3cnc(N4CCCCC4)s3)=C(Cl)C2=O)CC1	V-ATPase pH 17
C/C(=N/NS(=O)(=O)c1cccc([N+](=O)[O-])c1)c1c[nH]c2ccccc12	none
O=c1c2cc3c(cc2[nH]c(=S)n1C1CCN(Cc2ccccc2)CC1)OCO3	none
CNC(=O)COc1coc(CN2CCN(c3ccc(F)cc3)CC2)cc1=O	none
CSc1nc2n(n1)C(C)C1=C(CCCC1=O)N2 (stereo not drawn)	none
COc1ccc(/C=N/NC(=O)c2cc3c(ccc4ccccc43)o2)cc1OC	none
O=C(CNS(=O)(=O)c1c(F)cc(F)cc1Br)OCC(=O)N1CCCC1=O	V-ATPase pH 13
CCCCN(C)CCNS(=O)(=O)c1ccc2c(c1)n(C)c(=O)c(=O)n2C	V-ATPase pH 18
Cc1ccc(CNC(=O)/C=C/c2ccccc2Cl)cc1	HTR5A ag 11
O=C(CCC(=O)OCc1ccc([N+](=O)[O-])cc1)Nc1ccccc1Cl	none
COc1ccc(C(=O)c2no[n+]([O-])c2C(=O)c2ccc(OC)cc2)cc1	HTR5A ag 26, OPRM1-OPRD1 ag 40
O=C(c1ccccc1Cl)N1N=C(c2cccs2)CC1c1cccc(O)c1 (stereo not drawn)	HTR5A ag 11
COc1cc([C@H]2c3[nH]c4ccccc4c3C[C@H]3C(=O)N4[C@@H](c5cc(OC)c(OC)c(OC)c5)c5[nH]c6ccccc6c5C[C@H]4C(=O)N23)cc(OC)c1OC	OPRM1-OPRD1 ag 21
CC1CCN(CCCNC(=O)c2cc3c(s2)-c2ccccc2OC3)CC1	none
Cc1ccc(-c2nc3ncccn3c2Nc2ccc3c(c2)OCCO3)cc1	HTR5A ag 10.1
CCOc1ccc(CCNC(=O)c2ccc(F)c(S(=O)(=O)N3CCOCC3)c2)cc1OCC	HTR5A ag 11
Cc1cc(C)cc(N(CCC#N)C(=O)CSc2n[nH]c(N)n2)c1	none
O=c1oc(-c2cccs2)nc2ccccc12	HTR5A ag 14
Cc1ccc(Nc2nc(/N=C/NO)n[nH]2)cc1C	none
CC(=O)N1CCN(c2ccccc2NC(=O)c2cc(Br)ccc2Cl)CC1	V-ATPase pH 18.3
COc1cccc(NC(=O)Nc2nc(-c3ccc(OC)c(OC)c3)cs2)c1	HTR5A ag 25, OPRM1-OPRD1 ag 29
O=C(O)CC/C(=N/NC(=O)CNC(=O)c1ccc2c(c1)OCCO2)c1ccccc1	none (no result: V-ATPase pH)
Cn1c(C(=O)NCc2ccccn2)cc2c(=O)n(C)c3ccccc3c21	HTR5A ag 13.1
CCC1CCCCN1C(=O)CCS(=O)(=O)c1ccc2c(c1)CCN2C(C)=O (stereo not drawn)	none
COC(=O)[C@H](NCc1ccc(OC)c(B(O)O)c1)C(C)C	HTR5A ag 10.5 (no result: beta cell repl)
Cc1cc(C(=O)NCc2ccccc2F)c2ccccc2n1	none
Clc1ccc(/C=C/c2nc3ccccc3[nH]2)c(Cl)c1	HTR5A ag 13.0
CC(C)[C@H](NC(=O)c1ccccc1F)C(=O)OCC(=O)NC1CC1	V-ATPase pH 19.5
O=C(NC1CCCC1)C(c1ccccn1)N(Cc1ccc(F)cc1)C(=O)c1csnn1 (stereo not drawn)	none
CC(=O)Nc1ccc(C(=O)NCC(c2ccco2)N(C)C)cc1 (stereo not drawn)	none
CCC(=O)OCCNc1cc(SCCC(=O)OC)c2nonc2c1[N+](=O)[O-]	none
Cc1ccc(S(=O)(=O)N(CC(O)CN2C(=O)NC(C)(C)C2=O)c2cccc(C)c2)cc1 (stereo not drawn)	none
COc1cc(NC(=O)C2CC(=O)N(CCc3ccc(F)cc3)C2)cc(OC)c1OC (stereo not drawn)	none
C/C(=N\NC(=O)c1ccc(NS(=O)(=O)c2cccs2)cc1)c1cccs1	none
O=C(/C=C/c1ccc(F)cc1)NCCc1ccc2c(c1)OCCO2	none
Cc1ccc(S(=O)(=O)N/N=C\c2ccc3c(c2)OCO3)c(C)c1	HTR5A ag 10.8
COc1ccc(CNC(=O)c2nc(S(=O)(=O)Cc3ccccc3)ncc2Cl)cc1	none
CC(=O)CSc1ccc(S(=O)(=O)N2CCN(C)CC2)cn1	none
CC(NCC(O)COc1ccccc1)C1COc2ccccc2O1 (stereo not drawn)	HTR5A ag 12
COc1ccc(/C=N/n2cnnc2)cc1Oc1nc(Cl)ncc1F	HTR5A ag 12
Cc1nn(-c2ccccn2)c2c1C(c1ccccc1Cl)C1=C(N2)c2ccccc2C1=O (stereo not drawn)	MOR-DOR inv ag 26
Cn1ccc(/C=N/N=C2/NC(=O)CS2)n1	none
COc1ccc(C2c3ccc(O)cc3Oc3ncn4nc(-c5ccccn5)nc4c32)cc1 (stereo not drawn)	HTR5A ag 12
Cc1cc(C)nc(SCC(N)=O)n1	none
C=C[C@H](CC(C)C)N(Cc1ccccc1)S(=O)(=O)N(Cc1ccccc1)[C@@H](C=C)CC(C)C	HTR5A inv ctr 32, MOR-DOR inv ag 42
O=C(O)c1cccc(CN2C(=O)c3ccccc3C2=O)c1	none
COc1ccc(-c2nc(NC(=O)c3ccc(OCC(=O)Nc4ccc(F)cc4)c(OC)c3)sc2C)cc1	HTR5A ag 15, OPRM1-OPRD1 ag 19
CC1CCN(CCCn2c(=S)[nH]c3c(sc4ccc([N+](=O)[O-])cc43)c2=O)CC1	HTR5A ag 9.7
CCOC(=O)C1CCCN(CCC(=O)Nc2cc(C)cc(C)c2)C1 (stereo not drawn)	HTR5A ag 10
CCOC(=O)C1CCN(C(=S)Nc2cc(C)ccc2C)CC1	V-ATPase pH 22
C[n+]1cc[nH]c1SCC(=O)c1ccccc1	none
COc1ccc(CN(C(C)=O)c2ccccc2C(=O)O)cc1	none
Cc1ccc(NC(=O)CN(C)C(=O)c2cc(C)on2)cc1	none
Cc1ccc(-c2cc(-c3ccccc3)nc(NN)n2)cc1	HTR5A inv ctr 33, MOR-DOR inv ag 43
O=C(Nc1ccccc1C(F)(F)F)C1CCCC1	none
CC1CN(C(=O)CCS(=O)(=O)c2ccccc2)CC(C)O1 (stereo not drawn)	HTR5A ag 14
C[C@@H]1CN([C@H](C)CO)C(=O)CCCn2cc(nn2)CO[C@H]1CN(C)S(=O)(=O)c1ccc(C#N)cc1	none (no result: HTR5A inv ctr, HTR5A ag, beta cell repl, OPRM1-OPRD1 ag, MOR-DOR inv ag)
CC(C)(C)c1cc(=O)[nH]c(SCc2ccccc2)n1	none
O=C(c1ccccc1)N1N=C(c2cccs2)CC1c1ccccc1O (stereo not drawn)	none
CC1CCCN(C(C(=O)Nc2ccc3c(c2)OCO3)c2ccccc2)C1 (stereo not drawn)	V-ATPase pH 14
